Assay outcomes deposited in PubChem BioAssay by National Center for Advancing Translational Sciences (NCATS).
Only some compounds are listed: those with a hit (about 8.8% of all), similar ones and a draw of the others.
ALDH1A1 inh = qHTS Assay for Inhibitors of Aldehyde Dehydrogenase 1 (ALDH1A1); Aldehyde dehydrogenase 1A1 (Homo sapiens), P00352; Purified ALDH1A1, NADH fluorescence, propionaldehyde substrate; Potency, µM (doses to about 75.3 µM), inactives show at the top dose activity, negative = inhibition, hits mostly inhibitors; actives 7.3% (n = 220,000); AID 1030, 2008;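 also: plate controls were no enzyme wells and a reference inhibitor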
HTT ATP protect = qHTS Multiplex Assay to Identify Dual Action Probes in a Cell Model of Huntington: Cytoprotection (ATP) | Potency, µM (highest dose often 56.4 µM), for the others: cytoprotection (ATP increase), actives largely listed as activators | AID 1471, 2008 | actives 0.14% (n = 230,000) | PC12 HTT-Q103 induced, cytoprotection, ATP luminescence, 40 h; active = well fitted curve in the direction sought with a large enough effect; inconclusive = small, poorly fitted or top-dose-only effect, or another doubt; inactive = no such curve, though single readings can be large; an effect the other way counts as inactive or inconclusive; also: % of control where 0% means no effect; nearly all actives have a fitted effect of over 45% in size
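Stable PC12 Q103-GFP cells in serum-supplemented, phenol red-free DMEM; induction by tebufenozide at 100 nM final; compound dose series; cell viability quantified luminescently from ATP.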
Lamin A splicing = qHTS Assay for Modulators of Lamin A Splicing; HeLa LMNA splicing GFP/RFP minigene ratio, 48 h; Potency, µM (titrated, usually from 46.1 µM), without a hit: at the top dose ratio change, negative = inhibition, usual class: inhibitors; actives 0.01% (n = 200,000); AID 1487, 2009; active = well fitted inhibition curve with a large enough effect in the signal ratio, with a control signal flat, not every such curve was filed as active; inconclusive = small, poorly fitted or top-dose-only effect, or effect the other way, or a change in a side signal; the % refers to the signal ratio; also: % is scaled to controls: 0 for no effect and ±100 for the full control effect
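S3 HeLa cells stably expressing lamin A-EGFP splicing minigene plus DsRed2, 600 cells/well, 48 h compound exposure at 37C. Laser-scanning cytometry; analysed as GFP (500-530 nm)/RFP (575-640 nm) total intensity ratio; 0.5% DMSO vehicle.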
HPGD block = qHTS Assay for Inhibitors of HPGD (15-Hydroxyprostaglandin Dehydrogenase); 15-hydroxyprostaglandin dehydrogenase [NAD(+)] (Homo sapiens), P15428; purified HPGD, NADH fluorescence kinetic, PGE2 substrate; Potency, µM, without a hit: at the highest dose activity change, negative = inhibition, usual class: inhibitors; actives 4.3% (n = 150,000); AID 894, 2007; also: % is scaled to controls: 0 for no effect and ±100 for the full control effect
Target sequence (P15428 whole entry, looked up): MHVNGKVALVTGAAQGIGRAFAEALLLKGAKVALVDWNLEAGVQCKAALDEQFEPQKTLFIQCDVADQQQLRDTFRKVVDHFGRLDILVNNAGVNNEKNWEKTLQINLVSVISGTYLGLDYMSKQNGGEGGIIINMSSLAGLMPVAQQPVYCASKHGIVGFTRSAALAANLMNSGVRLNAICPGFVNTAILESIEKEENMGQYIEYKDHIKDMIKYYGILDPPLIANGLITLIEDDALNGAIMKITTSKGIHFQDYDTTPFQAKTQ
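20 nM HPGD preincubated 15 min at room temperature with compound in 50 mM Tris-HCl pH 8, 0.01% Tween 20. Started with 1 mM NAD+ and 30 uM prostaglandin E2; NADH fluorescence (360/450 nm) read 5 times over 30-s intervals, last minus first.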
HTT aggregate = qHTS Multiplex Assay to Identify Dual Action Probes in a Cell Model of Huntington: Aggregate Formation (GFP) | Potency, µM (series often up to 46.1 µM), for inactives: top-dose activity change, negative = inhibition, usual class: inhibitors | actives 1.1% (n = 220,000) | PC12 HttQ103-GFP aggregates, Acumen cytometry, 40 h; active = well fitted curve in the direction sought with a large enough effect; inconclusive = small, poorly fitted or top-dose-only effect, or another doubt; inactive = no such curve, though single readings can be large; an effect the other way counts as inactive or inconclusive; also: % is scaled to controls: 0 for no effect and ±100 for the full control effect; nearly all actives have a fitted effect of over 60% in size
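Quantitative HTS on tebufenozide-induced (100 nM) PC12 cells stably expressing polyQ103 Huntingtin exon 1–GFP. Reduction of bright GFP aggregates, detected by laser scanning cytometry after lysis, identified actives across the titration.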
Starred values were filed as active, the others as inactive; [ ] = another dose, or the depositor's remark. Unless noted, calls follow the shape of the dose curve; as a rule, active = well fitted inhibition curve with a large enough effect (not every such curve was filed as active); inconclusive = small, poorly fitted or top-dose-only effect, or another doubt; inactive = no such curve, though single readings can be large or run the other way. Potency is read from the fitted curve at half-maximal effect.

C=CCn1c(C)cc(C(=O)COc2ccc(S(=O)(=O)N3CCCC3)cc2[N+](=O)[O-])c1C was read as ALDH1A1 inh 5µM*, HTT ATP protect 15%[10 µM], Lamin A splicing -16%, HPGD block -11% and HTT aggregate 7%.
`CN(C)c1ccc(C(=O)/C=C/c2ccco2)cc1` gave ALDH1A1 inh 8.9µM*, HTT ATP protect 8%[10 µM], Lamin A splicing inconclusive, HPGD block 32µM* and HTT aggregate 14%.
`COc1cccc(/C=C2\SC(N)=NC2=O)c1OS(=O)(=O)c1ccccc1` gave ALDH1A1 inh 4%, HTT ATP protect -7% and HTT aggregate -8%.
O=S(=O)(c1cc(Cl)ccc1Cl)N1CCCCC1 was read as ALDH1A1 inh 0%, HTT ATP protect -13%[10 µM], Lamin A splicing 9%, HPGD block -15% and HTT aggregate -3%.
Screening c1coc(-c2cc(C3CCNCC3)[nH]n2)c1 returned ALDH1A1 inh 13%, HTT ATP protect -26%, Lamin A splicing -12%[46 µM] and HTT aggregate 3%.
For Cc1cc(C)cc(Nc2cc(=O)n(C3CCCCC3)c(=O)[nH]2)c1 the results were ALDH1A1 inh 0.45µM*, HTT ATP protect -50%, Lamin A splicing 4%, HPGD block -5% and HTT aggregate inconclusive.
For COc1ccc(-c2cc(-c3ccccc3)nc(SCC(=O)Nc3ncc(C)s3)c2C#N)cc1 the results were ALDH1A1 inh inconclusive, HTT ATP protect -5%[10 µM], Lamin A splicing -13%, HPGD block inconclusive and HTT aggregate 14%.
`COc1ccc(NC(=O)N2CCC3(CC2)CCN(S(=O)(=O)c2ccccc2)CC3)cc1` gave ALDH1A1 inh 2%, HTT ATP protect 26% and HPGD block -2%.
Cn1c(NCc2ccccc2)nc2c1c(=O)n(Cc1ccccc1)c(=O)n2C was read as ALDH1A1 inh inconclusive, HTT ATP protect -18%[10 µM], Lamin A splicing -17%, HPGD block -27% and HTT aggregate -10%.
`CCCOc1ccc2oc(=O)c3c(c2c1)CCCN3C(=O)CN1CCN(c2ncccn2)CC1` gave ALDH1A1 inh 2.8µM*, HTT ATP protect 20%, Lamin A splicing -1% and HTT aggregate 23%.
For Cc1ccc(NC(=O)CN2CCN(S(=O)(=O)c3ccc(C(C)C)cc3)CC2)cc1F the results were Lamin A splicing 0%[46 µM].
`O=C1C(Cl)=C(Nc2ccccc2O)C(=O)N1CCc1ccccc1` gave ALDH1A1 inh 4µM*, HTT ATP protect 8%[10 µM], Lamin A splicing -21%, HPGD block 11µM* and HTT aggregate -3%.
For CC1CCN(S(=O)(=O)c2ccc3c(c2)N(CC(=O)O)C(=O)CO3)CC1 the results were Lamin A splicing -8%[46 µM].
COC(=O)c1ccc(C(NC(=O)OCc2ccccc2)/C(I)=C/[C@@H](C)C(=O)NCC2CC2)cc1 (some centres not stated) was read as ALDH1A1 inh -11%, HTT ATP protect -36% and HPGD block 14µM*.
For NC(=O)NNc1cccc(Cl)n1 the results were ALDH1A1 inh 35µM*, HTT ATP protect -8% and HTT aggregate 14%.
`O=C1C=CC(=O)N1c1cccc(-c2ccccc2)c1` gave ALDH1A1 inh 0.02µM*, HTT ATP protect -69%[10 µM] and HTT aggregate inconclusive.
CCOC(=O)c1[nH]c(C)c(CCC(=O)Nc2ccc(C)cc2Cl)c1C was read as Lamin A splicing 6%[46 µM].
Screening Cc1ccc(/C=c2\sc3n(c2=O)CN(c2cccc(Br)c2)CN=3)o1 returned ALDH1A1 inh 20µM*, HTT ATP protect 14%, Lamin A splicing 0%, HPGD block -12% and HTT aggregate -15%.
Screening CCCCn1c(SCc2ccc(Cl)cc2)nc2c1c(=O)[nH]c(=O)n2C returned ALDH1A1 inh 28µM*, HTT ATP protect 0%[10 µM], Lamin A splicing 20%, HPGD block inconclusive and HTT aggregate -13%.
Screening C=CCSc1n[nH]c(-c2ccc(OCCC)cc2)n1 returned ALDH1A1 inh -4%, HTT ATP protect -7%[0.074 µM], Lamin A splicing -2%, HPGD block inconclusive and HTT aggregate -29%.
`Cc1ccc(Cn2nnc3c(=O)[nH]c(C4CCN(C(=O)Cc5cccs5)CC4)nc32)cc1` gave ALDH1A1 inh -4%, HTT ATP protect 9%[10 µM], Lamin A splicing 15%, HPGD block inconclusive and HTT aggregate 25%.
Screening CC1CN(c2nc3ccccn3c(=O)c2/C=C(\C#N)S(=O)(=O)c2ccccc2)CC(C)O1 (configuration not stated) returned ALDH1A1 inh 13µM*, HTT ATP protect -5%[0.074 µM], Lamin A splicing 13%, HPGD block 18µM* and HTT aggregate -15%.
`Cc1ccc(N=CC2=C(O)CC(C)(C)CC2=O)nc1` gave ALDH1A1 inh inconclusive, HTT ATP protect 0%, Lamin A splicing 3%, HPGD block -14% and HTT aggregate 6%.
For COCOc1c2c(c(OCOC)c3c(OCOC)cccc13)/C(=N/NS(C)(=O)=O)C1=C2CCCC1 the results were ALDH1A1 inh -14%, HTT ATP protect -23% and HPGD block inconclusive.
For c1csc(-c2cn3ccc4ccccc4c3n2)c1 the results were ALDH1A1 inh 5µM*, HTT ATP protect -39%[10 µM] and HTT aggregate -1%[9.22 µM].
`CON(C)C(=O)c1nnc2c3ccccc3n(S(=O)(=O)c3ccc(C)cc3)c2n1` gave ALDH1A1 inh inconclusive and HTT ATP protect -32%[10 µM].
For C[N+](C)=C1SCC(C)(/C=N/O)S1 (configuration not stated) the results were HTT ATP protect 24%[10 µM] and HTT aggregate 31%[9.22 µM].
Screening Cc1ccccc1OCCNc1cc(N2CCNCC2)ccc1[N+](=O)[O-] returned ALDH1A1 inh -15%, HTT ATP protect 7%[10 µM], Lamin A splicing inconclusive and HTT aggregate 0%[9.22 µM].
For COC(=O)N[C@@H](/C=C/c1ccccc1)C[N+](=O)[O-] the results were ALDH1A1 inh 8%, HTT ATP protect inconclusive and HPGD block -7%.
`Cc1cccc(-n2c(C)nc3cc(C(=O)NCCC4=CCCCC4)ccc32)c1` gave Lamin A splicing -17%[46 µM].
`CCn1c(=S)[nH]c2cc(S(=O)(=O)N3CCCCC3)ccc21` gave ALDH1A1 inh 7.1µM*, HTT ATP protect -4%, Lamin A splicing inconclusive, HPGD block -20% and HTT aggregate inconclusive.
Cc1ccc(C2C3CSCC=C3C(C#N)=C(N)C2(C#N)C#N)cc1 (configuration not stated) was read as ALDH1A1 inh 8.9µM*, HTT ATP protect -12%[10 µM], Lamin A splicing -12%, HPGD block -28% and HTT aggregate inconclusive.
